This passage reports growth inhibition, inhibition and outcome results from PubChem BioAssay.

Assay [1] in a line: antimalarial activity against Dd2 strain (AID 2302;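 active = growth inhibition above 50% at the single 2 µM test dose, taken to imply half-maximal potency below 2 µM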;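 note: 0% = DMSO untreated growth and 100% = chloroquine plus artemisinin killed control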). Conditions: P. falciparum Dd2 in RBCs, LDH growth readout, 72 h; at 2 µM; hits give high values.
Assay [2] can be described thus: HepG2 cytotoxicity, primary screen, cytotoxicity control for P. falciparum antimalarial project, cell-based, ATP luminescence (AID 2303;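 active = inhibition above 50%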;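 note: 0% = DMSO wells and 100% = digitonin-killed cells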). The note with it: HepG2 viability, 24-48 h, at 10 µM, hits give high values.
For assay [3], the target named is L-lactate dehydrogenase (Plasmodium falciparum (isolate CDC / Honduras)) (UniProt Q27743). Kind of assay: PfLDH activity inhibition – cell lysate, 3D7 strain, counter-screen for P. falciparum growth inhibition project (AID 2304).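 Note: 0% = vehicle and 100% = reference inhibitor.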 Conditions: P. falciparum 3D7 crude extract, LDH APAD/NBT absorbance; at 2 µM; hits give high values. Background: Counterscreens check selectivity or assay interference.

The nature of assay [4]: inhibition of 3D7 malaria parasite growth – strain 3D7 (AID 2306).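 Note: 0% = DMSO wells and 100% = chloroquine plus artemisinin control wells.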 Conditions: P. falciparum 3D7 erythrocytic growth, LDH absorbance, 72 h; at 2 µM; hits give high values.
For assay [5], the target named is Calcium-dependent protein kinase 1 (Plasmodium falciparum (isolate 3D7)) (UniProt P62344). Briefly: PfCDPK1 kinase inhibitors, biochemical, TCAMS library (AID 1159585; cut-off not given, nearly all actives have IC50 up to about 0.98 µM;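 note: inhibitors leave more ATP so luminescence rises with inhibition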). Conditions: recombinant PfCDPK1, Kinase-Glo ATP depletion luminescence. On the technique in general: Kinase-Glo reads ATP consumption through a luciferase reaction.
The target in assay [6] is Plasmodium falciparum protein kinase 6 (PK6, PF3D7_1337100) (UniProt Q8IDW1). Briefly: PfPK6 kinase inhibitors, biochemical, TCAMS library (AID 1159586). The note with it: recombinant PfPK6, Kinase-Glo ATP depletion luminescence.
The target in assay [7] is Protein kinase 7 (PK7), Plasmodium falciparum 3D7 (PF3D7_0213400) (UniProt Q7YTF7). Briefly: inhibition of Plasmodium PK7 catalytic activity – biochemical, TCAMS antimalarial set, Kinase-Glo luminescence (AID 1159587). Conditions: recombinant PfPK7, Kinase-Glo ATP depletion luminescence.
Assay [8] addresses Calcium-dependent protein kinase 4 (Plasmodium falciparum (isolate 3D7)) (UniProt Q8IBS5). Kind of assay: PfCDPK4 kinase inhibitors, biochemical, TCAMS library (AID 1159588; cut-off not given, nearly all actives have IC50 up to about 0.91 µM). The note with it: recombinant PfCDPK4, Kinase-Glo ATP depletion luminescence.

Values without a mark were called inactive. For some of these results: Entries with a potency or affinity are not part of this list. Active and inactive are the calls of the source. Unless noted, the rule behind the calls is not given here.

L-lactate dehydrogenase (Plasmodium falciparum (isolate CDC / Honduras)), sequence (Q27743 whole entry, looked up): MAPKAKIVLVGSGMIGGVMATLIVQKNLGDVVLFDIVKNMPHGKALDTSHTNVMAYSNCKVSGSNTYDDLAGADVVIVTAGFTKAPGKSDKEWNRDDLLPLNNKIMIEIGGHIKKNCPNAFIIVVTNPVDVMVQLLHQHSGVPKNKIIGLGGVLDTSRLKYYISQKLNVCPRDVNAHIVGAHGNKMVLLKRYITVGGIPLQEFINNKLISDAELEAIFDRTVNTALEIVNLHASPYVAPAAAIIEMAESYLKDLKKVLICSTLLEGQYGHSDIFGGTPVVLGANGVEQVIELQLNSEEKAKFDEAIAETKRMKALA
Protein kinase 7 (PK7), Plasmodium falciparum 3D7 (PF3D7_0213400), sequence (Q7YTF7 1-343): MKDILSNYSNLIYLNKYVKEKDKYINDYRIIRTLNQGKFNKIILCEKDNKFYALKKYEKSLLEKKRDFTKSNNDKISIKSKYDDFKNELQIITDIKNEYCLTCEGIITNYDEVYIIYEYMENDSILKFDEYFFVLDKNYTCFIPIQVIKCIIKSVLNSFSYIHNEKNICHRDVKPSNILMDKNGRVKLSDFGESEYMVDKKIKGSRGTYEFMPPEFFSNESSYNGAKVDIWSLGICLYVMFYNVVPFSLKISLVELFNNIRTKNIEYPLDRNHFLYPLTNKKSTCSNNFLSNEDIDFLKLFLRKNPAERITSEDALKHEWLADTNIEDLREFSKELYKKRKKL
Calcium-dependent protein kinase 1 (Plasmodium falciparum (isolate 3D7)), sequence (P62344 whole entry, looked up): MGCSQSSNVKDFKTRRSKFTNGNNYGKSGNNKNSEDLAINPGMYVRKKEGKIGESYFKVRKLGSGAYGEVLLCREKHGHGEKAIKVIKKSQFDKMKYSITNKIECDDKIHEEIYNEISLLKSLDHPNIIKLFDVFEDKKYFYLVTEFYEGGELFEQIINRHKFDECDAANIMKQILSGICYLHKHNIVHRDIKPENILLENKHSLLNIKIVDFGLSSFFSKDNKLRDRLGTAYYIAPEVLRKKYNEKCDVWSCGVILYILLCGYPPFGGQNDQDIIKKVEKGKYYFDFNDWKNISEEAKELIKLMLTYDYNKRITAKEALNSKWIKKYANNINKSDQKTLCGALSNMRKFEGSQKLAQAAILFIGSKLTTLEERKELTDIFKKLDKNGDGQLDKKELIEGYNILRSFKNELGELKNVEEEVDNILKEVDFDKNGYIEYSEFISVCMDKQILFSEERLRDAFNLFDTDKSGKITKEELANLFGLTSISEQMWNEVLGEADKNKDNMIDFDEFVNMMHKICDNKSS
Calcium-dependent protein kinase 4 (Plasmodium falciparum (isolate 3D7)), sequence (Q8IBS5 whole entry, looked up): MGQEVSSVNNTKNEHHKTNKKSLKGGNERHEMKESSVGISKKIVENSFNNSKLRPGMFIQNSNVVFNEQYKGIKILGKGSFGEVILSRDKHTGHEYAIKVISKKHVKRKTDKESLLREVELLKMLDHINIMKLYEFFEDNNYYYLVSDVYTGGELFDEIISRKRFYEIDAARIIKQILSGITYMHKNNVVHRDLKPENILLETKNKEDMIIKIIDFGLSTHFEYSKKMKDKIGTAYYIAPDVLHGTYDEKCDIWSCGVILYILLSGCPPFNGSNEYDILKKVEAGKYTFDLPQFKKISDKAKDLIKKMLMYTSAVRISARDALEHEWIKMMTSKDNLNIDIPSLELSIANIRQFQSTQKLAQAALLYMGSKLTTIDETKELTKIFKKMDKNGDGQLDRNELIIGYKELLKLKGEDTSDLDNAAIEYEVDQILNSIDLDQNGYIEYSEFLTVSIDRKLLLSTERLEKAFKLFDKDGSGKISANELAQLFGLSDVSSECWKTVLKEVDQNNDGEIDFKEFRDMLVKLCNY
Plasmodium falciparum protein kinase 6 (PK6, PF3D7_1337100), sequence (Q8IDW1 1-305): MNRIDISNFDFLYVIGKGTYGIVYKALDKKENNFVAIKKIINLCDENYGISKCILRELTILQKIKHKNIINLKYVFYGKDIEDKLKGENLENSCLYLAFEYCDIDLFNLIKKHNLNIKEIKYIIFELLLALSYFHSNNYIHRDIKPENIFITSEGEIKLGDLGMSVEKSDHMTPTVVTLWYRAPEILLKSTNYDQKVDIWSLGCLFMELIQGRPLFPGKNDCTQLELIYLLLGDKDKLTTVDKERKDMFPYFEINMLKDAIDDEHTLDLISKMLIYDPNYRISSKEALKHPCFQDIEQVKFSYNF

As for `Cc1nnc2c(N(C(=O)NCCc3ccccc3)C(=O)NCCc3ccccc3)cc3cc(Cl)ccc3n12`, the growth inhibition in assay [1] was 34%; in assay [4], 91% (active). In addition, the inhibition (as a rule, the change of the read-out against control, counted positive when it falls) in assay [2] was 0%; in assay [3], -5%. Further, the outcome in assay [5], in assay [6], in assay [7] and in assay [8] was inactive.

Turning to `Cc1cnc(Nc2cccc(CCN3CCOCC3)c2)nc1NC(C)C`, the growth inhibition in assay [1] is 76% (active); in assay [4], 97% (active). Besides, the figures for the inhibition in assay [2] and in assay [3] were 53% (active) and 1%, respectively. Further, the result in assay [5], in assay [6], in assay [7] and in assay [8] was inactive.

For the molecule `COc1cc2nc(N3CCC(CNC(=O)c4cc(Br)c(Br)s4)CC3)nc(N)c2cc1OC`, the growth inhibition in assay [1] was 97% (active); in assay [4] it was 101% (active). In addition, the inhibition is 22% in assay [2] and 2% in assay [3]. Besides, the outcome in assay [5], in assay [6], in assay [7] and in assay [8] was inactive.

For `CCOc1ccc(N2CCN(CCCCNC(=O)c3ccc(NC(=O)c4ccc(Cl)cc4)cc3)CC2)c(OCC)c1`, the growth inhibition in assay [1] is 65% (active); in assay [4], 102% (active). Also, the inhibition in assay [2] is 36%; in assay [3] it was 2%. The outcome in assay [5], in assay [6], in assay [7] and in assay [8] was inactive.

Take `O=C(CCc1cnc[nH]1)Nc1ccc(-c2ccc(-c3nc4ccc(F)cc4[nH]3)cc2)cc1`: the growth inhibition in assay [1] is 58% (active); in assay [4] it was 99% (active). In addition, the inhibition was 26% in assay [2] and -1% in assay [3]. The result in assay [5], in assay [6], in assay [7] and in assay [8] was inactive.

Consider `COc1ccc2nccc(NCC3(O)CCN(CCc4ccc5c(c4)OCCO5)CC3)c2n1`, for which the values for the growth inhibition in assay [1] and in assay [4] were 87% (active) and 100% (active), respectively. Also, the inhibition was 35% in assay [2] and 3% in assay [3]. Besides, the outcome in assay [5], in assay [6], in assay [7] and in assay [8] was inactive.

Regarding `O=C(Cc1cccs1)NC(CCCN1CCC(Oc2cccc(Cl)c2)CC1)c1ccc(Cl)c(Cl)c1` (stereo not given), the growth inhibition in assay [1] was 70% (active); in assay [4], 86% (active). Further, the inhibition was 39% in assay [2] and 3% in assay [3]. The outcome in assay [5], in assay [6], in assay [7] and in assay [8] was inactive.

Take `COc1cc2nc(NCCn3ccnc3C)nc(NCCc3ccccc3)c2cc1OC`: the growth inhibition was 0% in assay [1] and 99% (active) in assay [4]. Also, the results for the inhibition in assay [2] and in assay [3] were 21% and -6%, respectively. Moreover, the result in assay [5], in assay [6], in assay [7] and in assay [8] was inactive.

`CC(C)COc1ccc(Cl)cc1Cc1ccc(-c2nc3cc(F)c(F)cc3[nH]2)o1`: the growth inhibition was 96% (active) in assay [1] and 95% (active) in assay [4]. Besides, the inhibition is 27% in assay [2] and 4% in assay [3]. Also, the result in assay [5], in assay [6], in assay [7] and in assay [8] was inactive.

As to `COc1ccc(CNCc2cccc(-c3cccc(-c4nc5ccc(C(F)(F)F)cc5[nH]4)c3)c2)cc1`, the growth inhibition is 91% (active) in assay [1] and 100% (active) in assay [4]. For the same molecule, the inhibition in assay [2] was 40%; in assay [3] it was 4%. Besides, the result in assay [5], in assay [6], in assay [7] and in assay [8] was inactive.

For `O=C(N[C@@H](Cc1ccccc1)CN1CCC(Oc2ccc(F)cc2)CC1)c1ccc(OCCCN2CCCCC2)cc1`, the figures for the growth inhibition in assay [1] and in assay [4] were 92% (active) and 102% (active), respectively. Also, the inhibition in assay [2] was 38%; in assay [3], 3%. For the same molecule, the result in assay [5], in assay [6], in assay [7] and in assay [8] was inactive.

As to `CCc1c(C)nc(-n2nc(C)cc2NC(=O)c2cccc3ccccc23)[nH]c1=O`, the growth inhibition in assay [1] is 89% (active); in assay [4], 98% (active). The figures for the inhibition in assay [2] and in assay [3] were 39% and 1%, respectively. The result in assay [5], in assay [6], in assay [7] and in assay [8] was inactive.

As for `COc1ccc(-c2ccccc2CNC2Cc3ccccc3C2)cc1S(=O)(=O)NCCN1CCCC1`, the growth inhibition was 47% in assay [1] and 96% (active) in assay [4]. In addition, the inhibition in assay [2] is 18%; in assay [3] it was -3%. Moreover, the outcome in assay [5], in assay [6], in assay [7] and in assay [8] was inactive.

On to `Cc1ccc(Cn2ncc(N3CCCNCC3)c(Cl)c2=O)cc1NC(=O)Nc1ccc(-c2ccccc2)cc1`, for which the values for the growth inhibition in assay [1] and in assay [4] were 38% and 101% (active), respectively. The inhibition in assay [2] is 55% (active); in assay [3], 1%. In addition, the outcome in assay [5], in assay [6], in assay [7] and in assay [8] was inactive.

In the case of `Cc1ccc(C)c(Cn2ccc3nc(Cl)nc(Cl)c32)c1`, the growth inhibition in assay [1] was 68% (active); in assay [4], 95% (active). Besides, the values for the inhibition in assay [2] and in assay [3] were -10% and -2%, respectively. Besides, the result in assay [5], in assay [6], in assay [7] and in assay [8] was inactive.

With `Cc1[nH]c(C)c(-c2ccc(C(F)(F)F)cc2)c(=O)c1Br`, the growth inhibition in assay [1] is 96% (active); in assay [4], 98% (active). Moreover, the inhibition in assay [2] is -5%; in assay [3] it was -8%. In addition, the outcome in assay [5], in assay [6], in assay [7] and in assay [8] was inactive.

With `Cc1ccc(NC(=O)c2ccc(Cl)c(Cl)c2)cc1-c1ccc(C(=O)Nc2ccncc2)cc1`, the growth inhibition in assay [1] was 79% (active); in assay [4] it was 99% (active). Besides, the inhibition in assay [2] was 39%; in assay [3], -3%. The outcome in assay [5], in assay [6], in assay [7] and in assay [8] was inactive.

For `Cc1cc(Oc2ccc(-n3ccnc3)cc2)nc(N2CCN(CCCN3CCCC3)CC2)n1`, the growth inhibition is 7% in assay [1] and 90% (active) in assay [4]. For the same molecule, the inhibition in assay [2] is 5%; in assay [3], 0%. The result in assay [5], in assay [6], in assay [7] and in assay [8] was inactive.

With `CN1CCN(CCc2ccc3nc(-c4csc(Cc5cc(Cl)ccc5OCc5ccccc5)n4)[nH]c3c2)CC1`, the values for the growth inhibition in assay [1] and in assay [4] were 97% (active) and 101% (active), respectively. Besides, the inhibition is 30% in assay [2] and -1% in assay [3]. The outcome in assay [5], in assay [6], in assay [7] and in assay [8] was inactive.

Turning to `O=C(Nc1ccc(Br)c(Cl)c1)c1cc([N+](=O)[O-])cc2cn[nH]c12`, the growth inhibition in assay [1] was 63% (active); in assay [4], 99% (active). Moreover, the inhibition was 49% in assay [2] and -1% in assay [3]. The outcome in assay [5], in assay [6], in assay [7] and in assay [8] was inactive.
